Compound activity from PubChem.
Shown are actives, neighbours in structure and some others; about 2.5% of the full set was active somewhere.
Vaccinia mCherry = vaccinia inhibition (mCherry reporter). Potency, µM (top dose mostly 36.5 µM), most hits filed as inhibitors. AID 720579. Vaccinia virus mCherry reporter infection, fluorescence. hit rate 0.63% among 310,000; calls by dose curve; tested in A549 cells; further: nearly all actives have a fitted effect of over 35% in size
LASV entry inh = inhibitors of Lassa virus binding or cell entry; Potency, µM (series often up to 37.9 µM), actives largely listed as inhibitors; Lassa virus pseudotype entry inhibition, cell reporter; hit rate 1.2% among 300,000; AID 540256; calls by dose curve; tested in HEK293 cells; further: nearly all actives have a fitted effect of over 50% in size
VACV Venus inh = vaccinia inhibition (Venus reporter) | hit rate 0.46% among 330,000 | Vaccinia virus Venus reporter expression, fluorescence | Potency, µM (doses to about 36.5 µM), usual class: inhibitors; calls by dose curve; tested in A549 cells; further: nearly all actives have a fitted effect of over 30% in size
MARV entry inh = inhibitors of Marburg virus binding or cell entry; Marburg virus pseudotyped entry inhibition, cell reporter; Potency, µM (series often up to 37.8 µM), actives largely listed as inhibitors; hit rate 1.8% among 300,000; AID 540276; calls by dose curve; tested in HEK293 cells
Of the large screens only hits and unclear results are named; the others gave an inactive call; ! = not active in a repeat.

N/C(=N\OC(=O)c1ccccc1[N+](=O)[O-])c1ccccn1	LASV entry inh inconclusive, MARV entry inh inconclusive
NS(=O)(=O)c1ccc(N2N=C(c3ccc(Br)cc3)CC2c2ccc(F)cc2)cc1 (stereo not given)	Vaccinia mCherry 16µM, LASV entry inh 7.9µM, VACV Venus inh 11µM, MARV entry inh 10µM
COc1ccc(Cn2nnnc2C(c2ccccc2)N2CCN(C3CCCC3)CC2)cc1 (stereo not given)	MARV entry inh 7.1µM!
COC(=O)c1ccccc1-c1cc(C)cc2c1OC(CNC(=O)c1cnc(C)cn1)C2 (stereo not given)	none (no result: LASV entry inh, MARV entry inh)
CC(=O)c1c(C)[nH]c2ccc(OCC(O)CNCCc3ccccc3)cc12 (stereo not given)	none (no result: LASV entry inh, MARV entry inh)
O=C(Nc1ccc2ccccc2c1)c1cc(F)c(F)cc1Cl	LASV entry inh inconclusive, MARV entry inh 7.1µM
Cc1ccc([C@H]2/C(=C(\O)c3cnn(-c4ccccc4)c3C)C(=O)C(=O)N2CCN2CCOCC2)o1	none (no result: Vaccinia mCherry, LASV entry inh, VACV Venus inh)
CC(=NNC(=S)Nc1cccc(Cl)c1)c1ccccn1	Vaccinia mCherry 2.82µM, LASV entry inh 1.12µM, VACV Venus inh inconclusive, MARV entry inh 0.199µM
Nc1[nH]c(=S)[nH]c(=O)c1N	none (no result: LASV entry inh, MARV entry inh)
COc1ccccc1CNCC(O)Cn1c2ccccc2c2ccccc21 (stereo not given)	LASV entry inh 16µM, MARV entry inh 8.2µM (no result: Vaccinia mCherry, VACV Venus inh)
CC(=O)c1c(C)[nH]c(C(=O)OCC(=O)Nc2ccc(Cl)cc2[N+](=O)[O-])c1C	MARV entry inh 6.31µM
C=C1CN2C(=NC(c3ccccc3)C(C(=O)OC)=C2C)O1 (stereo not given)	none (no result: Vaccinia mCherry, LASV entry inh, VACV Venus inh)
CNC[C@H](Cc1ccccc1)NC[C@@H](Cc1cccc2ccccc12)NCCc1ccc(C)cc1	Vaccinia mCherry inconclusive, VACV Venus inh 14.1µM (no result: LASV entry inh, MARV entry inh)
O=C(COC(=O)c1ccc2[nH]c3c(c2c1)CCCC3)Nc1ccc(Cl)cc1Cl	MARV entry inh 8.9µM
CCC(c1ccc(O)c(O)c1)C(CC)c1ccc(O)c(O)c1 (stereo not given)	Vaccinia mCherry 3.16µM, LASV entry inh inconclusive, MARV entry inh inconclusive
CCn1c2ccccc2c2cc(NC(=O)COC(=O)c3ccc(O)cc3)ccc21	Vaccinia mCherry 11µM, LASV entry inh inconclusive, VACV Venus inh inconclusive, MARV entry inh inconclusive
CO/N=C(\C(=O)N[C@@H]1C(=O)N2C(C(=O)O)=C(CSc3nc(=O)c(O)nn3C)CS[C@H]12)c1csc(N)n1	VACV Venus inh inconclusive (no result: LASV entry inh, MARV entry inh)
CCN(CC)S(=O)(=O)c1ccc(Oc2ccccc2OC)cc1	none (no result: LASV entry inh, MARV entry inh)
COc1ccc(/C=N\NC(=O)c2ccccc2F)cc1COc1ccc(F)cc1	MARV entry inh inconclusive
COc1ccc(OC)c(/C=N/NC(=O)c2cc3c(OC)c(OC)ccc3[nH]2)c1	none
CC/C(=C\c1ccc(C(=O)OC)cc1)c1cc(OC)cc2oc3ccccc3c12	none (no result: LASV entry inh, MARV entry inh)
N/C(=N\OC(=O)c1ccccc1Cl)c1ccccn1	LASV entry inh 2.06µM, MARV entry inh inconclusive (no result: Vaccinia mCherry, VACV Venus inh)
COC(=O)Cn1c(=N)n(CCN2CCCCC2)c2ccccc21	none (no result: Vaccinia mCherry)
O=C(c1ccc(COc2ccccc2Cl)o1)N1CCN(c2ccccc2)CC1	none (no result: LASV entry inh, MARV entry inh)
O=C(O[C@H]1[C@H](Cc2ccccc2)NS(=O)(=O)[C@H]2C[C@@H]3C=C[C@]12O3)c1ccccc1Br	none (no result: LASV entry inh, MARV entry inh)
Cc1ccc(NC(=O)/C=C/c2ccc([N+](=O)[O-])s2)cc1	LASV entry inh 10µM, MARV entry inh 14µM
CC(C)Cn1c(N)c(C(=O)COC(=O)c2cc(-c3ccccc3)nc3ccccc23)c(=O)n(C)c1=O	none
CCN(CC)S(=O)(=O)c1ccc2oc(C(=O)NCc3ccc(F)cc3)c(C)c2c1	LASV entry inh 5.8µM, MARV entry inh inconclusive (no result: Vaccinia mCherry, VACV Venus inh)
CCN1CCCC1CNC(=O)c1ccc(Sc2ccccc2Cl)c([N+](=O)[O-])c1 (stereo not given)	MARV entry inh inconclusive
O=C(CSc1nnc(-c2ccccc2Cl)o1)N1CCCCC1	none (no result: LASV entry inh, MARV entry inh)
CCCSc1cc(N2CCCC2)nc(-c2ccccc2)n1	none (no result: Vaccinia mCherry)
CN(C)c1ccc2c(c1)OC(N)=C(C#N)C2c1cccc(F)c1 (stereo not given)	LASV entry inh inconclusive, MARV entry inh 2.1µM (no result: Vaccinia mCherry, VACV Venus inh)
O=C(Nc1ccc2ccccc2c1)c1ccccc1O	Vaccinia mCherry inconclusive, LASV entry inh inconclusive, VACV Venus inh inconclusive, MARV entry inh 2.5µM
CNC(=S)NN=C(C)c1ccc(OC)cc1O	Vaccinia mCherry 5.01µM, VACV Venus inh inconclusive, MARV entry inh inconclusive
C[N+](C)(C)CC1CCCC(C[N+](C)(C)C)C1=O (stereo not given)	LASV entry inh inconclusive, MARV entry inh 10µM
CC1CN(Cc2cccn2-c2ncccn2)Cc2cc(Cl)ccc2O1 (stereo not given)	none (no result: LASV entry inh, MARV entry inh)
CC1(C)OC(=O)N(c2ccccc2)C12C=Cc1cc(Br)ccc1O2 (stereo not given)	MARV entry inh 18µM (no result: Vaccinia mCherry, VACV Venus inh)
COc1ccc(CN2CCN(C(=O)Cc3ccccc3)CC2)c(OC)c1	none
S=C(Nc1ccccc1Cl)N1CCC(c2ccccc2)C1 (stereo not given)	none
CC(=O)NCCNC(=O)c1ccc(Sc2ccccc2)c([N+](=O)[O-])c1	none (no result: LASV entry inh, MARV entry inh)
O=C(NCC(c1ccco1)N1CCN(c2ccc(F)cc2)CC1)OCc1ccccc1 (stereo not given)	LASV entry inh 1.26µM, MARV entry inh inconclusive
CC(C)(C)c1ccc(Oc2ccc(NC(=O)c3cccs3)cn2)cc1	LASV entry inh inconclusive, VACV Venus inh inconclusive, MARV entry inh 12.6µM
COC(=O)[C@@H]1CCCN1C(=O)c1c(OC)cc(=O)n2c1CCN(Cc1ccc(C)o1)CC2	none (no result: LASV entry inh, MARV entry inh)
COc1ccc(CN2CCN(Cc3ccccc3)CC2)c(OC)c1	MARV entry inh 18µM
COc1ccc(NC(=O)CCSc2ccc(C)cc2)cc1S(=O)(=O)Nc1ccccc1Cl	LASV entry inh 13µM, MARV entry inh inconclusive
COCCN1C=C(C(=O)OC)C(c2cc(Br)c(OC)c(OC)c2)C(C(=O)OC)=C1	LASV entry inh 11µM, VACV Venus inh inconclusive (no result: Vaccinia mCherry)
Nc1c(S(=O)(=O)c2ccccc2)c2nc3ccccc3nc2n1/N=C/c1cccc(O)c1	VACV Venus inh 11µM (no result: Vaccinia mCherry)
COc1ccc(-c2nc3cc(C)ccc3cc2CN(C(=O)c2cc(C)nn2C)C2CC2)cc1OC	none (no result: LASV entry inh, MARV entry inh)
CC(C)NCC(O)COc1cccc2ccccc12 (stereo not given)	MARV entry inh 0.794µM!
CCCCC(=O)NC(c1ccc(Cl)cc1Cl)c1ccc2cccnc2c1O (stereo not given)	Vaccinia mCherry inconclusive, LASV entry inh 7.08µM, VACV Venus inh inconclusive, MARV entry inh inconclusive
C/C=C(/C)C(=O)OC1C(OC(C)=O)[C@@]2(CO)C(O)C[C@@]3(C)C(=CCC4[C@@]5(C)CCC(OC6OC(C(=O)O)[C@@H](O[C@@H]7OC(CO)C(O)C(O)C7O)C(O)[C@H]6O[C@@H]6OC(CO)C(O)C(O)C6O)[C@](C)(CO)C5CC[C@@]43C)C2CC1(C)C (stereo not given in full)	Vaccinia mCherry inconclusive (no result: LASV entry inh, MARV entry inh)
CCOc1ccc(CCNC(=O)c2cc3sccc3n2C)cc1OCC	MARV entry inh 7.1µM
Nc1nc(Nc2ccccc2)nc(N2CCOCC2)c1[N+](=O)[O-]	LASV entry inh inconclusive
Cc1nc(N(CCO)C2CCCCC2)c2nnn(Cc3ccccc3)c2n1	MARV entry inh 10µM
O=C(N/N=C/c1ccco1)c1cc(-c2ccc3ccccc3c2)n[nH]1	LASV entry inh inconclusive, VACV Venus inh inconclusive, MARV entry inh 12.6µM
O=C(NCc1cccnc1)[C@@H]1CC=C[C@@H]2CCN(C3CCCCC3)C(=O)[C@@H]21	none (no result: LASV entry inh, MARV entry inh)
COc1cc(/C=N/NC(=O)CCn2cnc(-c3ccccc3)c2-c2ccccc2)ccc1O	Vaccinia mCherry 8.91µM, LASV entry inh inconclusive, VACV Venus inh inconclusive, MARV entry inh inconclusive
